According to PubChem BioAssay AID2685 (National Center for Advancing Translational Sciences (NCATS), 2010):
About 2,100 (0.66%) of roughly 320,000 compounds were called active. Not shown: some 53% with an inconclusive outcome. Calls follow the shape of the dose curve; as a rule, active = well fitted inhibition curve with a large enough effect in the signal ratio, with a control signal flat (not every such curve was filed as active); inconclusive = small, poorly fitted or top-dose-only effect, or effect the other way, or a change in a side signal; inactive = flat fitted curve, though single readings scatter; the % refers to the signal ratio. The list comes from a sample in which actives are over-represented; it also holds similar structures and randomly drawn compounds.

Experiment: qHTS Assay for Lipid Storage Modulators in Drosophila S3 Cells;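 as to cell number change: cells counted by Cell Tracker Red CMTPX staining in the red channel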
Details: BODIPY lipid droplet fluorescence, 18-24 h, cells fed with added oleic acid; cell number change: measured here: cell count max response; series mostly up to 46.1 µM
Summary of the method: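 Drosophila S3 cells loaded with oleic acid (400 uM, as added) and compounds at several concentrations; lipid droplets imaged by 488-nm laser-scanning cytometry, 500–530 nm intensity and object ratio to cell channel. Percent activity normalized to 20 uM Triacsin C.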
Potency is read from the fitted curve at half-maximal effect.

Q: Which Potency does the source give for `Cc1cc(C)n2c(SCCO)nnc2n1` here?
A: inactive

Q: And the cell number change?
A: 8.77%

Q: For `CC(=O)Nc1ccc(S(=O)(=O)N2CCCC2)cc1`, which Potency is on record?
A: inactive

Q: And the cell number change?
A: 12.4%

Q: Which Potency does the source give for `COc1ccc(C)cc1NC(=O)NCCC1=CCCCC1` here?
A: inactive

Q: Which results are given for `O=C(CCN1C(=O)/C(=C\c2ccccc2)SC1=S)N1CCCCC1`?
A: Potency: inactive; cell number change: 9.57%

Q: With `COc1ccc(S(=O)(=O)N2CCOC2CNC(=O)C(=O)NCc2ccncc2)cc1` (stereo not given) as the molecule, how does the Potency read?
A: inactive

Q: What about the cell number change of the same molecule?
A: -15.1%

Q: What does the source list for `CCN(CC)c1ccc(/C=N/N2CC(=O)NC2=S)cc1`?
A: Potency: 0.291 µM (active); cell number change: -17.5%

Q: Which results are given for `O=C(C1=C(O)C(=O)N(c2ncccn2)C1c1ccc(Cl)cc1)c1ccco1` (stereo not given)?
A: Potency: inactive; cell number change: 8.73%

Q: For `Cc1ccc(NC(=O)CCNS(=O)(=O)c2cccc3nonc23)cc1`, which Potency is on record?
A: inactive

Q: And the cell number change?
A: 12.6%

Q: What does the source list for `O=C(NC1CC2CCCC(C1)N2C(=O)Nc1ccccc1)c1ccncc1` (stereo not given)?
A: Potency: inactive; cell number change: 23.5%

Q: Which results are given for `OC(COc1ccc(C2C=CCC2)cc1)CN1CCCCC1` (stereo not given)?
A: Potency: 0.731 µM (active); cell number change: 1.19%

Q: Which Potency does the source give for `C=CCn1c(SCC(N)=O)nc2sc3c(c2c1=O)CCC3` here?
A: inactive

Q: What about the cell number change of the same molecule?
A: -3.38%

Q: Which Potency does the source give for `CCC(=O)Nc1ccc(Oc2ccc3c(c2)C(=O)NC3=O)cc1` here?
A: inactive

Q: What about the cell number change of the same molecule?
A: -7.29%

Q: Which Potency does the source give for `COc1ccc(CNc2nnnn2C)c(OC)c1` here?
A: 0.651 µM (active)

Q: And the cell number change?
A: -2.1%

Q: Which Potency does the source give for `CC(Oc1cc2oc(=O)c3c(c2cc1Cl)CCC3)C(=O)N1C[C@H]2C[C@@H](C1)c1cccc(=O)n1C2` (stereo not given in full) here?
A: inactive

Q: What about the cell number change of the same molecule?
A: 18.9%

Q: Which Potency does the source give for `O=c1c2cc3c(nc2[nH]c(=S)n1-c1ccccc1)CCCC3` here?
A: inactive

Q: What about the cell number change of the same molecule?
A: 8.9%

Q: Which Potency does the source give for `Cc1cc(N2CCOCC2)n2ncc(-c3ccccc3)c2n1` here?
A: inactive

Q: And the cell number change?
A: -5.35%

Q: With `Cc1ccc(S(=O)(=O)N2CCN(C(=O)c3nn(C(C)C)c(=O)c4ccccc34)CC2)cc1C` as the molecule, how does the Potency read?
A: inactive

Q: With `CC(C)(C)N(Cc1ccccc1)C(=O)COC(=O)c1cccc([N+](=O)[O-])c1` as the molecule, how does the Potency read?
A: inactive

Q: And the cell number change?
A: 17.2%

Q: What does the source list for `O=C(CC(=O)N/N=C/c1ccccc1)NCc1ccccc1`?
A: Potency: inactive; cell number change: 2.89%

Q: Which results are given for `Cc1cc(=O)[nH]c(SCC(=O)c2ccc3c(c2)NC(=O)CO3)n1`?
A: Potency: inactive; cell number change: 4.71%

Q: For `O=C(Nc1ccc(N2CCOCC2)cc1)C1CCCN(S(=O)(=O)c2cccc(C(F)(F)F)c2)C1` (stereo not given), which Potency is on record?
A: inactive

Q: And the cell number change?
A: 2.4%

Q: With `COc1ccc(OC)c(NC(=O)COC(=O)c2c(C)noc2C)c1` as the molecule, how does the Potency read?
A: 4.61 µM (active)

Q: And the cell number change?
A: -7.27%

Q: For `N#C/C(=C\c1ccccc1)C(=O)NC1CC1`, which Potency is on record?
A: inactive

Q: With `Cc1cc(=O)oc2cc(OC(C)C(=O)NCCCn3ccnc3)ccc12` (stereo not given) as the molecule, how does the Potency read?
A: inactive

Q: What about the cell number change of the same molecule?
A: 5.93%

Q: With `CC1CCN(C(CNS(=O)(=O)c2ccccc2)c2ccccc2)CC1` (stereo not given) as the molecule, how does the Potency read?
A: 0.461 µM (active)

Q: What about the cell number change of the same molecule?
A: 12.1%

Q: Which Potency does the source give for `CC1CN(C(=O)Cn2c(=O)oc3ccccc32)CC(C)O1` (stereo not given) here?
A: inactive

Q: What about the cell number change of the same molecule?
A: 13.4%

Q: Which Potency does the source give for `CC(C)(C)NC(=O)c1cc(-c2ccccc2)n[nH]1` here?
A: inactive
